Values without a mark were called inactive. The source made the active and inactive calls.

The assay in a line: plasmodial surface anion channel blockers, osmotic lysis – cell-based, P. falciparum Indochina, OD700, 2 h, primary screen (AID 1155).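 Further: lysis reports solute entry through the parasite surface anion channel PSAC.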 The following applies: P. falciparum Indochina infected erythrocytes, higher = more signal, called active from +8 up or from −8 down.
With `COC(=O)[C@@]1(Cc2ccc(F)cc2)[C@H]2c3cc(C(=O)N(C)C)n(CCF)c3C[C@H]2CN1C(=O)c1ccccc1`, the z-score is -0.771.
For `COC(=O)[C@@]1(Cc2ccccc2)[C@H]2c3cc(C(=O)N(C)C)n(Cc4ccc(Cl)c(C(F)(F)F)c4)c3C[C@H]2CN1C(=O)c1ccccc1`, the z-score is 0.943.
Take `COc1ccc(NN2C(C(O)c3ccc(F)cc3)C=CC3C(=O)N(C4CCCCC4)C(=O)C32)cc1` (stereo not given): the z-score was 1.42.
Turning to `[N-]=[N+]=NCc1ccccc1C[C@@]1(C(N)=O)N=C(c2ccc(OCCCO)cc2)O[C@@H]1c1ccccc1N=[N+]=[N-]`, the z-score is 31.4 (active).
The value for `O=C1O[C@H](c2ccccc2)[C@H](c2ccccc2)N2[C@H]1[C@@H](C(=O)Nc1nc3ccccc3s1)[C@]1(C(=O)Nc3ccccc31)[C@H]2c1ccccc1OCCO` was 5.1; that for `CC(C)c1ccc(NN2C(C(O)C(C)c3ccccc3)C=CC3C(=O)N(c4ccccc4)C(=O)C32)cc1` (stereo not given) was 0.433; that for `COCCCNC(=O)[C@]1(Cc2ccccc2N=[N+]=[N-])N=C(c2ccc(OCCCO)cc2)O[C@@H]1c1ccccc1` was 22.5 (active).
For `COC(=O)[C@@]1(Cc2ccc(OC)cc2)[C@H]2c3cc(C(=O)N(C)C)n(Cc4c(CO)[nH]cc(C)c4=O)c3C[C@H]2CN1C(=O)c1ccccc1`, the z-score is 0.814.
The value for `COC(=O)C(CC#Cc1ccc2c(c1)[C@]1(C(=O)N2)[C@H](c2ccc(OCCO)cc2)N2[C@H](c3ccccc3)[C@H](c3ccccc3)OC(=O)[C@H]2[C@@H]1C(N)=O)C(=O)OC` was 1.36; that for `O=C1N(Cc2ccccc2)Cc2ccccc2C[C@@]12COC(c1ccc(OCCCO)cc1)=N2` was 4.93; that for `COCCCNC(=O)[C@@]1(c2ccc([N+](=O)[O-])cc2)CC(=O)N(C2CCCCC2)[C@@H]1c1ccc(CO)cc1I` was 1.35.
The value for `CO[C@H]1O[C@H](CO)[C@@H](OC(=O)Nc2ccccc2)[C@@H]2OC(=O)[C@@H](Cc3ccccc3)C/C=C/C[C@H](Cc3ccccc3)C(=O)O[C@@H]12` was 0.162; that for `O=C1O[C@@H](c2ccccc2)[C@@H](c2ccccc2)N2[C@@H](c3ccc(OCCO)cc3)[C@]3(C(=O)Nc4ccc(C#CC5=CCCCC5)cc43)[C@@H](C(=O)Nc3nc4ccccc4s3)[C@H]12` was 2.03; that for `COCCOC(=O)N1C(=O)[C@@]2(c3cc(C#CC4(O)CCCCCC4)ccc31)[C@H](C(N)=O)[C@H]1C(=O)O[C@H](c3ccccc3)[C@H](c3ccccc3)N1[C@@H]2c1ccc(OCCO)cc1` was 1.45.
The value for `COC(=O)C(CC#Cc1ccc2c(c1)[C@]1(C(=O)N2)[C@H](C(N)=O)[C@H]2C(=O)O[C@H](c3ccccc3)[C@H](c3ccccc3)N2[C@@H]1c1ccccc1OCCO)C(=O)OC` was 3.83.
As to `Cc1ccc(S[C@]2(C(=O)NCC(C)C)CC(=O)N(C(C)C)[C@@H]2c2ccc(CO)cc2I)cc1`, the z-score is 0.965.
For the compound `CN1C2C=C(c3ccc(CO)cc3)C(C3C(=O)N(C(N)=O)C(=O)C32)C1C1CC1` (stereo not given), the z-score was 0.411.
Turning to `[N-]=[N+]=NCc1ccccc1[C@H]1OC(c2ccc(OCCCO)cc2)=N[C@@]1(CCS(=O)(=O)c1ccccc1)C(=O)O`, the z-score is 6.
As for `COC(=O)[C@@]1(Cc2ccc(F)cc2)[C@H]2c3cc(C(=O)N4CCCC4)n(Cc4ccc(OC(F)(F)F)cc4)c3C[C@H]2CN1C(=O)c1ccccc1`, the z-score is 0.851.
For `C[N+](C)(C)CCCC[C@@H]1NC(=O)[C@H]2C[C@@H](C(=O)O)[C@@H](c3ccc(O)cc3)N2C1=O`, the z-score is 1.17.
As for `CN1C(=O)C2CC=C(C3=CCO[C@@H]3[C@H]3CCCN3S(=O)(=O)c3ccccc3[N+](=O)[O-])CC2C1=O` (stereo not given in full), the z-score is 0.672.
`COC(=O)[C@@]1(Cc2ccc(F)cc2)[C@H]2c3cc(C(=O)N4CCCC4)n(Cc4ccc(C(F)(F)F)nc4)c3C[C@H]2CN1C(=O)c1ccccc1`: the z-score was 0.229.
The value for `C=C(CCCC)/C(=C/C[C@@H](OC(C)=O)c1cccc(OCCO)c1)c1cc(C(=O)OC)ccc1OC` was 3.45.
As to `O=C/C=C/c1ccc(-c2ccccc2)cc1`, the z-score is -0.681.
As for `O=C1O[C@H](c2ccccc2)[C@H](c2ccccc2)N2[C@H]1[C@@H](C(=O)N1CCCCCCC1)[C@]1(C(=O)Nc3ccc(C#CCCO)cc31)[C@H]2c1ccc(O)cc1`, the z-score is -0.0898.

Source of the values: PubChem BioAssay.
